# In PubChem BioAssay AID588442 (The Scripps Research Institute Molecular Screening Center, 2011):
# Measured potencies and affinities stand elsewhere. More than one record can exist for a structure, and the calls need not agree. Values without a mark were called inactive.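 How the source made its calls: active means EC50 of 10 µM or lower; inactive means EC50 above 10 µM or not measured.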
# Test: optical interference in Abeta FP readout, dose response, artefact control for IDE activator project, biochemical, fluorescence polarization (AID 588442)
# Details: FP artifact counterscreen, fluorescein-Abeta, no enzyme activity
smiles,measurement,value
C[n+]1c2cc(N)ccc2cc2ccc(N)cc21,EC50,> 54.7 µM
